PubChem BioAssay (Tox21)
Values joined by “and” are separate entries in the source; they are usually repeats but may differ in a detail not shown here. Equal entries are not always repeated. Records with an inconclusive call do not appear. Where a call stands in place of a potency, no number is given. Some structures have more than one record in an assay (separate samples or runs), and their calls can disagree. Active and inactive are the calls of the source. Calls come from the whole dose curve; as a rule, active = well fitted curve in the direction sought with a large enough effect in the repeat runs; inconclusive = weak or mixed curves; inactive = no such curve, though single readings can be large; an effect the other way counts as inactive or inconclusive.

Test: A CellTox Green Cytotoxicity Assay to monitor cytotoxicity in HEK293 cells - 16 hour (AID 1224888); note: nearly all actives have a fitted effect of over 35% in size
Settings: CellTox Green fluorescence; series mostly up to 76.8 µM; activity change: at the top concentration
Summary of the method: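 Fluorescence intensity, read at 0, 8, 16, 24, 32 and 40 h of compound treatment, reflected dye binding to DNA of dead HEK293 cells; compounds (23 nL, DMSO) were added 5 h after plating cells with reagent.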
Potency is the fitted concentration of half-maximal effect.

Row | SMILES | Potency
1 | S=c1[nH]c2ccccc2[nH]1 | inactive
2 | CCCCC(C#N)(Cn1cncn1)c1ccc(Cl)cc1 (configuration not stated) | inactive
3 | O=P(OCCCl)(OCCCl)OCCCl | inactive
4 | COc1ccc(O)c(C(C)(C)C)c1 | inactive
5 | CC(C)Nc1nc(Cl)nc(NC(C)C)n1 | inactive
6 | COP(=S)(OC)Oc1ccc(Sc2ccc(OP(=S)(OC)OC)cc2)cc1 | inactive
7 | Brc1ccc(Br)cc1 | inactive
8 | ClCc1ccccn1 | inactive
9 | COP(=S)(OC)SCn1nnc2ccccc2c1=O | inactive
10 | CC(C)(c1ccc(OCC2CO2)cc1)c1ccc(OCC2CO2)cc1 (configuration not stated) | inactive
11 | CSc1nc(NC(C)C)nc(NC(C)C)n1 | inactive
12 | CC1(C)C(C(=O)OC(C#N)c2cccc(Oc3ccccc3)c2)C1(C)C (configuration not stated) | inactive
13 | CNC(=O)Oc1cccc2c1OC(C)(C)C2 | inactive
14 | CNC(=S)S | inactive
15 | Cc1ccc(N=CN(C)C=Nc2ccc(C)cc2C)c(C)c1 | inactive
16 | CC(C)=CC1C(C(=O)OCc2cccc(Oc3ccccc3)c2)C1(C)C (configuration not stated) | inactive
17 | O=C1C(Cl)=C(Cl)C(=O)c2ccccc21 | 4.91 µM (active)

Row | SMILES | Potency
18 | CCOP(=S)(OCC)SCSC(C)(C)C | inactive
19 | OCCOCCO | inactive
20 | COc1ccc(C=O)cc1OC | inactive
21 | CCCCSP(=O)(SCCCC)SCCCC | inactive
22 | Cn1c(-c2ccccc2)cc(-c2ccccc2)[n+]1C | inactive
23 | Cc1cccc(N=Nc2ccc(N(C)C)cc2)c1 | inactive
24 | C=CC(Cl)CCl (configuration not stated) | inactive
25 | CC(C)(C#N)N=NC(C)(C)C#N | inactive
26 | CCCCOCCOC(C)=O | inactive
27 | O=[N+]([O-])c1ccc(Nc2ccccc2)cc1 | inactive
28 | C=C(C)C#N | inactive
29 | N#CCCCCC#N | inactive
30 | CS(=O)(=O)NC(=O)c1cc(Oc2ccc(C(F)(F)F)cc2Cl)ccc1[N+](=O)[O-] | inactive
31 | CCC[CH2][Sn]([Cl])([CH2]CCC)[CH2]CCC | 3.1 µM (active) and 5.49 µM (active)
32 | CCOP(=S)(OCC)OP(=S)(OCC)OCC | inactive
33 | N#CC(c1ccccc1)c1ccccc1 | inactive

Test: qHTS RealTime-Glo MT Cell Viability Assay in HepG2 cells - 0 hour (AID 1224889); note: nearly all actives have a fitted effect of over 50% in size
Settings: RealTime-Glo luminescence; series mostly up to 76.8 µM; activity change, negative = cytotoxicity: at the top concentration
Summary of the method: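 Viability was tracked continuously by NanoLuc luminescence from prosubstrate reduced by living HepG2 cells, at successive time points over 40 h of compound exposure. Cells with reagent were preincubated 5 h at 37 °C before compound addition.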

Row | SMILES | Potency | activity change, negative = cytotoxicity
34 | S=c1[nH]c2ccccc2[nH]1 | inactive | –
35 | CCCCC(C#N)(Cn1cncn1)c1ccc(Cl)cc1 (configuration not stated) | inactive | –
36 | O=P(OCCCl)(OCCCl)OCCCl | inactive | –
37 | COc1ccc(O)c(C(C)(C)C)c1 | inactive | –
38 | CC(C)Nc1nc(Cl)nc(NC(C)C)n1 | inactive | –
39 | COP(=S)(OC)Oc1ccc(Sc2ccc(OP(=S)(OC)OC)cc2)cc1 | inactive | –
40 | Brc1ccc(Br)cc1 | inactive | –
41 | OC(c1ccc(Cl)cc1)(c1cncnc1)c1ccccc1Cl (configuration not stated) | – | -25.7% (inactive)
42 | ClCc1ccccn1 | inactive | –
43 | C[C@]12CCC(=O)C=C1CC[C@@H]1[C@@H]2CC[C@@]2(C)[C@H]1CC[C@]2(C)O | 14.3 µM (active) and 9.52 µM (active) | –
44 | COP(=S)(OC)SCn1nnc2ccccc2c1=O | inactive | –
45 | CC(C)(c1ccc(OCC2CO2)cc1)c1ccc(OCC2CO2)cc1 (configuration not stated) | inactive | –
46 | CCOP(=O)(O)OCC (tested in a mixture with another compound) | inactive | –
47 | CSc1nc(NC(C)C)nc(NC(C)C)n1 | inactive | –
48 | CC1(C)C(C(=O)OC(C#N)c2cccc(Oc3ccccc3)c2)C1(C)C (configuration not stated) | inactive | –
49 | CCCCOCC1CO1 (configuration not stated) | inactive | –
50 | CNC(=O)Oc1cccc2c1OC(C)(C)C2 | inactive | –
51 | CNC(=S)S | inactive | –

Row | SMILES | Potency | activity change, negative = cytotoxicity
52 | Cc1ccc(N=CN(C)C=Nc2ccc(C)cc2C)c(C)c1 | inactive | –
53 | CC(C)=CC1C(C(=O)OCc2cccc(Oc3ccccc3)c2)C1(C)C (configuration not stated) | inactive | –
54 | CCOP(=S)(OCC)SCSC(C)(C)C | inactive | –
55 | OCCOCCO | inactive | –
56 | COc1ccc(C=O)cc1OC | inactive | –
57 | CCCCSP(=O)(SCCCC)SCCCC | – | -35.3% (inactive)
58 | Cn1c(-c2ccccc2)cc(-c2ccccc2)[n+]1C | inactive | –
59 | Cc1cccc(N=Nc2ccc(N(C)C)cc2)c1 | inactive | –
60 | C=CC(Cl)CCl (configuration not stated) | – | -0.0946% (inactive)
61 | CC(C)(C#N)N=NC(C)(C)C#N | inactive | –
62 | CCCCOCCOC(C)=O | inactive | –
63 | O=[N+]([O-])c1ccc(Nc2ccccc2)cc1 | inactive | –
64 | C=C(C)C#N | inactive | –
65 | N#CCCCCC#N | inactive | –
66 | CS(=O)(=O)NC(=O)c1cc(Oc2ccc(C(F)(F)F)cc2Cl)ccc1[N+](=O)[O-] | inactive | –
67 | CCC[CH2][Sn]([Cl])([CH2]CCC)[CH2]CCC | inactive | –
68 | CCOP(=S)(OCC)OP(=S)(OCC)OCC | inactive | –
69 | N#CC(c1ccccc1)c1ccccc1 | inactive | –

Test: A CellTox Green Cytotoxicity Assay to monitor cytotoxicity in HepG2 cells - 8 hour (AID 1224890); note: nearly all actives have a fitted effect of over 45% in size
Settings: CellTox Green fluorescence; series mostly up to 76.8 µM; cytotoxicity increase: at the top concentration
Summary of the method: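 Using 1536-well format, dye-containing HepG2 suspension was seeded, allowed 5 h at 37 C/5% CO2, dosed by pintool with compounds, positive and negative controls, and imaged for fluorescence across 40 h.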

Row | SMILES | cytotoxicity increase | Potency
70 | S=c1[nH]c2ccccc2[nH]1 | 2.63% (inactive) | –
71 | CCCCC(C#N)(Cn1cncn1)c1ccc(Cl)cc1 (configuration not stated) | – | inactive
72 | O=P(OCCCl)(OCCCl)OCCCl | – | inactive
73 | COc1ccc(O)c(C(C)(C)C)c1 | – | inactive
74 | CC(C)Nc1nc(Cl)nc(NC(C)C)n1 | – | inactive
75 | COP(=S)(OC)Oc1ccc(Sc2ccc(OP(=S)(OC)OC)cc2)cc1 | – | inactive
76 | Brc1ccc(Br)cc1 | – | inactive
77 | OC(c1ccc(Cl)cc1)(c1cncnc1)c1ccccc1Cl (configuration not stated) | – | inactive
78 | ClCc1ccccn1 | – | inactive
79 | C[C@]12CCC(=O)C=C1CC[C@@H]1[C@@H]2CC[C@@]2(C)[C@H]1CC[C@]2(C)O | – | 22.1 µM (active) and inactive
80 | COP(=S)(OC)SCn1nnc2ccccc2c1=O | – | inactive
81 | CC(C)(c1ccc(OCC2CO2)cc1)c1ccc(OCC2CO2)cc1 (configuration not stated) | – | inactive
82 | CCOP(=O)(O)OCC (tested in a mixture with another compound) | – | inactive and 54.5 µM (active)
83 | CSc1nc(NC(C)C)nc(NC(C)C)n1 | – | inactive
84 | CC1(C)C(C(=O)OC(C#N)c2cccc(Oc3ccccc3)c2)C1(C)C (configuration not stated) | – | inactive
85 | CCCCOCC1CO1 (configuration not stated) | – | inactive and 43.6 µM (active)
86 | CNC(=O)Oc1cccc2c1OC(C)(C)C2 | – | inactive
87 | CNC(=S)S | – | inactive
88 | Cc1ccc(N=CN(C)C=Nc2ccc(C)cc2C)c(C)c1 | – | inactive

Row | SMILES | cytotoxicity increase | Potency
89 | CC(C)=CC1C(C(=O)OCc2cccc(Oc3ccccc3)c2)C1(C)C (configuration not stated) | – | inactive
90 | O=C1C(Cl)=C(Cl)C(=O)c2ccccc21 | – | 15.5 µM (active) and 6.17 µM (active)
91 | CCOP(=S)(OCC)SCSC(C)(C)C | – | inactive
92 | OCCOCCO | – | inactive
93 | COc1ccc(C=O)cc1OC | – | inactive
94 | CCCCSP(=O)(SCCCC)SCCCC | – | inactive
95 | Cn1c(-c2ccccc2)cc(-c2ccccc2)[n+]1C | – | inactive
96 | Cc1cccc(N=Nc2ccc(N(C)C)cc2)c1 | – | inactive
97 | C=CC(Cl)CCl (configuration not stated) | – | inactive
98 | CC(C)(C#N)N=NC(C)(C)C#N | – | inactive
99 | CCCCOCCOC(C)=O | – | inactive
100 | O=[N+]([O-])c1ccc(Nc2ccccc2)cc1 | – | inactive
101 | C=C(C)C#N | – | inactive
102 | N#CCCCCC#N | – | inactive
103 | CS(=O)(=O)NC(=O)c1cc(Oc2ccc(C(F)(F)F)cc2Cl)ccc1[N+](=O)[O-] | – | inactive
104 | CCC[CH2][Sn]([Cl])([CH2]CCC)[CH2]CCC | – | 3.47 µM (active) and 1.95 µM (active)
105 | CCOP(=S)(OCC)OP(=S)(OCC)OCC | – | inactive
106 | O=S(=O)(O)C(F)(F)C(F)(F)C(F)(F)C(F)(F)C(F)(F)C(F)(F)C(F)(F)C(F)(F)F | – | inactive
107 | N#CC(c1ccccc1)c1ccccc1 | – | inactive
